Test results from PubChem BioAssay (NCATS).
Results filed as inconclusive are left out. Entries that show only a call come without a potency. Calls of active or inactive are those of the source. Calls come from the whole dose curve; as a rule, active = well fitted inhibition curve with a large enough effect; inconclusive = small, poorly fitted or top-dose-only effect; inactive = no such curve, though single readings can be large or run the other way.

assay: qHTS Screen of the MIPE 4.0 Collection Against Ewings Sarcoma (TC32) (AID 1259256); settings: TC32 Ewing sarcoma viability, CellTiter-Glo, 48 h; series mostly up to 45.8 µM; note: nearly all actives have a fitted effect of over 45% in size
Text: There is a large unmet medical need for treatments for Ewing sarcoma, a pediatric sarcoma. We sought to identify compounds that inhibited Ewing sarcoma cells in vitro with the goal to then test promising drugs in two drug combinations in vitro to look for synergistic drug combinations. Promising combinations would then proceed to additional validation, including in vivo testing.
Using the NCATS developed oncology compound library called the Mechanism of Interrogation Plate (MIPE), four Ewing sarcoma cell lines were evaluated (TC32, TC71, RDES, EW8). Compounds, in a 12-point titration series, were incubated with cells for 48 hours and the read out was cell viability (CellTiter-Glo from Promega). These initial experiments were used to select appropriate concentrations of each single agent for subsequent two-drug matrix combinations such that the concentrations in the matrices would span both activity and non-activity.
Cells, in the log phase of growth, were seeded in 5 uL of RPMI plus 5% FBS, […] L-glutamine, 100 U/ml penicillin and 100 ug/ml streptomycin into 1536-well solid-bottom white tissue culture treated Greiner Bio One Plates (789173-F) using a MultiDrop Combi (Thermofisher Scientific) dispenser and a small sterile cassette. One column was media alone to be used as a :"no cells" control. The plates were then covered with sterilized stainless steel gasketed lids from Kalypsys. After allowing cells to attach for 4 hours, 23 nL of test compound or control (negative control DMSO and positive control 9.2 uM Bortezomib-final) were added from a 1536-well polypropylene compound source plate to each well using a 1536 head pin tool from Kalypsys. Cells were then incubated for 48 hours at 37C, 95% relative humidity and 5% CO2. After 48 hours, plates were removed from the incubator and 3 uL of CellTiter-Glo (Promega) was added using an Aurora Flying Reagent Dispenser Bioraptor. Plates were incubated at room temperature for 10 minutes prior to reading the luminescence on the Viewlux (PerkinElmer). The relative luciferase units are used to calculate the percent activity using the activity of DMSO in the cells and no cells columns for normalization of no inhibition and full inhibition respectively.
Potency is the fitted concentration of half-maximal effect.

SMILES | Potency
CCN(CC)CCOc1ccc(Nc2ncc3cc(-c4c(Cl)cccc4Cl)c(=O)n(C)c3n2)cc1 | 2.64 µM (active)
Nc1nc(Cl)nc2c1ncn2[C@H]1C[C@H](O)[C@@H](CO)O1 | 0.296 µM (active)
CCN(CC)C(=S)SSC(=S)N(CC)CC | inactive
COc1cc(OC)c(C(=O)CCCN2CCCC2)c(OC)c1 | inactive
N[C@@H](Cc1cc(I)c(Oc2cc(I)c(O)c(I)c2)c(I)c1)C(=O)O | 3.72 µM (active)
NCCCCNCCCN | inactive
NNc1nncc2ccccc12 | inactive
CC1(C)NC(=O)N(c2ccc([N+](=O)[O-])c(C(F)(F)F)c2)C1=O | inactive
CC(C)[C@H](N)C(=O)OCCOCn1cnc2c(=O)[nH]c(N)nc21 | inactive
CC(C)c1nc(CN(C)C(=O)N[C@H](C(=O)N[C@@H](Cc2ccccc2)C[C@H](O)[C@H](Cc2ccccc2)NC(=O)OCc2cncs2)C(C)C)cs1 | 14.8 µM (active)
S=c1nc[nH]c2nc[nH]c12 | 3.32 µM (active)
c1ccc2[nH]c(-c3cscn3)nc2c1 | inactive
Cc1cc(Cl)ccc1OCCCC(=O)NO | 11.8 µM (active)
CCCOc1ccc2nc(NC(=O)OC)[nH]c2c1 | inactive
CCOC(=O)c1c(C)n(C)c2ccc(O)cc12 | inactive
CC(C)(S)[C@@H](N)C(=O)O | inactive
COc1c(O)cc2c(c1O)[C@@H]1O[C@H](CO)[C@@H](O)[C@H](O)[C@H]1OC2=O | inactive
O=C(O)c1cccc(-c2noc(-c3ccccc3F)n2)c1 | inactive
O=C(O)c1cccnc1Nc1cccc(C(F)(F)F)c1 | inactive
CN(C)c1ccc2nc3ccc(=[N+](C)C)cc-3sc2c1 | 9.35 µM (active)

SMILES | Potency
Clc1ccc2c(N3CCN(CCCN4CCN(c5ccnc6cc(Cl)ccc56)CC4)CC3)ccnc2c1 | inactive
COc1ccc2cc([C@H](C)C(=O)O)ccc2c1 | inactive
COc1c2occc2cc2ccc(=O)oc12 | 3.32 µM (active)
CN1C(C(=O)Nc2ccccn2)=C(O)c2sccc2S1(=O)=O | inactive
O=C(OC1C[C@H]2CC[C@@H](C1)[N+]21CCCC1)C(O)(c1ccccc1)c1ccccc1 (stereo not given in full) | inactive
Cc1cc(O)c2c(c1)C(=O)c1cc(O)cc(O)c1C2=O | inactive
Cc1cc2c(s1)Nc1ccccc1N=C2N1CCN(C)CC1 | inactive
O=c1c(O)c(-c2ccc(O)cc2O)oc2cc(O)cc(O)c12 | inactive
O=C1c2ccccc2-c2n[nH]c3cccc1c23 | 18.7 µM (active)
Cc1ccc(Nc2nccc(N(C)c3ccc4c(C)n(C)nc4c3)n2)cc1S(N)(=O)=O | inactive
COc1cc2nc(N3CCN(C(=O)C4CCCO4)CC3)nc(N)c2cc1OC (stereo not given) | inactive
C[Se]CCC(N)C(=O)O (stereo not given) | inactive
Oc1ccc2ccccc2c1SSc1c(O)ccc2ccccc12 | 23.5 µM (active)
Cc1nc2n(c(=O)c1CCN1CCC(c3noc4cc(F)ccc34)CC1)CCCC2 | inactive
COC(=O)C1=C(C)NC(C)=C(C(=O)OCCCN2CCC(c3ccccc3)(c3ccccc3)CC2)C1c1cccc([N+](=O)[O-])c1 (stereo not given) | 29.6 µM (active)
O=C(NC(Cc1cc(=O)[nH]c2ccccc12)C(=O)O)c1ccc(Cl)cc1 (stereo not given) | inactive
C[C@H](Cn1cnc2c(N)ncnc21)OCP(=O)(O)O | inactive
Cc1cccc(-c2[nH]ncc2-c2ccc3ncccc3n2)n1 | inactive
Nc1nc(N)c(N=O)c(OCC2CCCCC2)n1 | 9.35 µM (active)
CC(=O)O[C@H]1C(=O)[C@@]2(C)C([C@H](OC(=O)c3ccccc3)[C@]3(O)C[C@H](OC(=O)[C@H](O)[C@@H](NC(=O)c4ccccc4)c4ccccc4)C(C)=C1C3(C)C)[C@]1(OC(C)=O)CO[C@@H]1C[C@@H]2O (stereo not given in full) | inactive
